Compound activity: PubChem BioAssay, National Center for Advancing Translational Sciences (NCATS)
FMDV inh – blocks foot and mouth disease virus; Potency, µM (highest dose often 57.9 µM), most hits filed as inhibitors; 410,000 tested, 1.2% active; FMDV antiviral cell-based qHTS; calls by dose curve; tested in HEK293T cells; further: read-out not given here; nearly all actives have a fitted effect of over 45% in size
LASV entry inh – blocks Lassa virus binding to or entry into cells; Potency, µM (highest dose often 37.9 µM), actives largely listed as inhibitors; 300,000 tested, 1.2% active; AID 540256; Lassa virus pseudotype entry inhibition, cell reporter; calls by dose curve; tested in HEK293 cells; further: nearly all actives have a fitted effect of over 50% in size
HCMV antiviral – inhibitors of human cytomegalovirus. HFF cells, HCMV-luciferase reporter, 72 h; stronger effect = lower value. activity change, negative = inhibition, % at 57.5 µM. 410,000 tested, 4.5% active. AID 1259415; in the data active means activity change below about -60%; inconclusive means no clear call, values can overlap the other calls; inactive means above about -39%
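HFF cells seeded 16 h at 37C, treated with compounds, infected with luciferase-reporter HCMV at MOI 1 PFU/cell; luciferase read at 72 h post infection, normalized to buffer-only and Salinomycin controls.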
Vaccinia mCherry – inhibitors of vaccinia virus infection (mCherry reporter signal); Vaccinia virus mCherry reporter infection, fluorescence; Potency, µM (series often up to 36.5 µM), usual class: inhibitors; 310,000 tested, 0.63% active; AID 720579; calls by dose curve; tested in A549 cells; further: nearly all actives have a fitted effect of over 35% in size
Vaccinia Venus – vaccinia inhibition (Venus reporter); Vaccinia virus Venus reporter expression, fluorescence; Potency, µM (doses to about 36.5 µM), actives largely listed as inhibitors; 330,000 tested, 0.46% active; calls by dose curve; tested in A549 cells; further: nearly all actives have a fitted effect of over 30% in size
MARV entry inh – inhibitors of Marburg virus binding or cell entry; Marburg virus pseudotyped entry inhibition, cell reporter; 300,000 tested, 1.8% active; Potency, µM (titrated, usually from 37.8 µM), actives largely listed as inhibitors; AID 540276; calls by dose curve; tested in HEK293 cells
Large screens that a line does not name were inactive; ! = not confirmed by another sample. The list is not random: actives were taken first. Their share in the collection is about 6.5%.

COc1cc(C2C(C#N)=C(N)Oc3c2ccc2ccccc32)ccc1OCC(=O)Nc1ccc(C)cc1 (centres undefined)	FMDV inh inconclusive, LASV entry inh inconclusive, Vaccinia mCherry inconclusive, MARV entry inh inconclusive
O=C(CCN1CCCCC1)Nc1cccc(Cl)c1	none
CN(c1ncnc(N)c1[N+](=O)[O-])C1CCS(=O)(=O)C1 (centres undefined)	HCMV antiviral -74.2 (no result: Vaccinia mCherry, Vaccinia Venus)
Cc1ccc(-c2noc(CCC(=O)NC3CCCC3)n2)cc1	LASV entry inh inconclusive, MARV entry inh inconclusive
COc1cc(/C=N/Nc2nn3cnnc3c3ccccc23)ccc1O	LASV entry inh inconclusive, Vaccinia mCherry inconclusive
Cc1[nH]nc(-c2ccc(O)cc2O)c1-c1ccc(Cl)cc1	FMDV inh inconclusive, HCMV antiviral -71 (no result: Vaccinia mCherry, Vaccinia Venus)
COc1ccccc1CC(NC(C)=O)C(=O)NC1CCN(C(=O)Nc2ccccc2F)CC1 (centres undefined)	none
O=C(c1cc2c(ccc3ccccc32)oc1=O)N1CCCC1	HCMV antiviral -90
CCOC(=O)c1nnn(-c2nonc2-n2cccc2)c1CCl	FMDV inh 14.1µM, HCMV antiviral inconclusive (no result: Vaccinia mCherry)
Cc1noc(C)c1COC(=O)c1cccc(S(=O)(=O)N2CCCCCC2)c1	FMDV inh inconclusive, LASV entry inh inconclusive, Vaccinia mCherry inconclusive, Vaccinia Venus inconclusive, MARV entry inh 8.9µM
CCOC(=O)/C(=C\c1ccc(N2CCC(c3ccccc3)=N2)cc1)C(C)=O	LASV entry inh 7.9µM, MARV entry inh 2.8µM
O=C(N/N=C/c1ccco1)c1cc(-c2cccc(Br)c2)nc2ccccc12	LASV entry inh inconclusive, HCMV antiviral -63, Vaccinia mCherry inconclusive, MARV entry inh inconclusive
COc1cc(C2C(C#N)=C(N)Oc3c2ccc2ccccc32)ccc1OCC(=O)Nc1cccc(C)c1 (centres undefined)	FMDV inh inconclusive, LASV entry inh 10µM, Vaccinia Venus inconclusive, MARV entry inh inconclusive
COc1cc(/C=C/c2[nH]c(=O)[nH]c(=O)c2[N+](=O)[O-])ccc1OCCC(C)C	FMDV inh 28.2µM, LASV entry inh inconclusive
CCN(C(=O)c1cc2c(s1)-c1c(C)cccc1OC2)c1cc(C)ccc1C	none (no result: LASV entry inh)
Cc1ccc(-n2nc3c(N4CCC(C(=O)NCCc5ccccc5C)CC4)nnc(C)c3c2C)cc1	FMDV inh inconclusive, Vaccinia mCherry 10µM, Vaccinia Venus 13µM (no result: MARV entry inh)
O=[N+]([O-])c1ccc(Sc2nccn2Cc2ccccc2)c([N+](=O)[O-])c1	FMDV inh 28.2µM, MARV entry inh inconclusive
O=C(COc1ccc2c(-c3ccccc3)cc(=O)oc2c1)Nc1ccc(CCO)cc1	FMDV inh inconclusive, HCMV antiviral -68 (no result: LASV entry inh, Vaccinia mCherry, Vaccinia Venus, MARV entry inh)
O=C(NCc1ccco1)/C(=C/c1ccc(C(F)(F)F)cc1)c1nc2ccccc2[nH]1	LASV entry inh inconclusive (no result: Vaccinia mCherry, Vaccinia Venus)
CC(C)Oc1cccc(C(=O)C2CCCN(Cc3cnc(N4CCOCC4)s3)C2)c1 (centres undefined)	FMDV inh inconclusive, LASV entry inh inconclusive, HCMV antiviral -72, MARV entry inh inconclusive
CC(/C=N/NC(=O)c1cc(-c2ccncc2)nc2ccccc12)=C\c1ccco1	Vaccinia mCherry inconclusive, Vaccinia Venus inconclusive, MARV entry inh 2.9µM (no result: HCMV antiviral)
Cc1cc2c(cc1C)C(=O)C(Br)=C(N)C2=O	Vaccinia mCherry inconclusive
Cc1ccccc1CN1CCc2c(OCC(=O)N3CCCc4ccccc43)cccc2C1=O	FMDV inh 40µM, LASV entry inh inconclusive, HCMV antiviral -62, Vaccinia Venus inconclusive, MARV entry inh inconclusive
COc1ccc2nc(SCC(C)=O)c(C#N)cc2c1	LASV entry inh 5.6µM, MARV entry inh inconclusive
Cn1cc(CCNC(=O)N2CCOC2=O)c2ccccc21	none (no result: FMDV inh, LASV entry inh, Vaccinia mCherry, Vaccinia Venus, MARV entry inh)
C[C@@H]1CN(C2CCN(C(=O)c3ccccc3Cl)CC2)C[C@H](C)O1	none (no result: FMDV inh, LASV entry inh, HCMV antiviral, Vaccinia mCherry, Vaccinia Venus)
CCn1cc(C(=O)Nc2cccc(Cl)c2)c2cc(OC)c(OC)cc2c1=O	none
COc1ccc2c(CC(=O)Nc3ncc(C)s3)coc2c1	HCMV antiviral -77, Vaccinia Venus inconclusive, MARV entry inh inconclusive
Cc1ccc(Cl)cc1N1CCN(C(=O)CN(C2CCCCC2)S(C)(=O)=O)CC1	FMDV inh 14µM, Vaccinia mCherry inconclusive, MARV entry inh inconclusive
CCCCc1cc(=O)oc2cc(OCC(=O)N3CCOCC3)ccc12	HCMV antiviral -80.6
O=C(Nc1ccc(Br)cc1F)c1ccc2c(c1)OCCO2	LASV entry inh inconclusive, MARV entry inh 6.3µM
CCOC(=O)C1=C(NC(=S)NC(=O)c2ccccc2)c2ccccc2CC1(C)CC (centres undefined)	LASV entry inh 2.1µM, HCMV antiviral inconclusive, MARV entry inh 5.8µM
COc1ccc2cc3c(N)nn(C(=O)c4cccc(F)c4)c3nc2c1	HCMV antiviral -80.7 (no result: LASV entry inh, Vaccinia mCherry, Vaccinia Venus, MARV entry inh)
COC(=O)c1c(NC(=O)c2ccco2)sc2c1CCN(C(C)C)C2	FMDV inh inconclusive (no result: LASV entry inh, Vaccinia mCherry, Vaccinia Venus, MARV entry inh)
COc1ccc(-n2cc(CN[C@H]3CCCCNC3=O)c(-c3cccc(F)c3)n2)cc1	none (no result: LASV entry inh, Vaccinia mCherry, Vaccinia Venus, MARV entry inh)
Clc1nc2ccccc2cc1/C=N/Nc1nc2ccccc2[nH]1	LASV entry inh inconclusive
COc1ccccc1NC(=O)CSc1nnc(NC(=O)Nc2ccc(C)cc2)s1	LASV entry inh inconclusive, HCMV antiviral -86.1 (no result: MARV entry inh)
COc1cc(/C=N/NC(=O)c2nnn(-c3nonc3N)c2C(C)C)ccc1OCc1ccccc1	FMDV inh inconclusive (no result: LASV entry inh, Vaccinia mCherry, Vaccinia Venus, MARV entry inh)
CC(=O)Nc1ccc(Oc2cc(C#N)c(C#N)cc2N2CCCCCC2)cc1	FMDV inh 17.8µM, LASV entry inh inconclusive, HCMV antiviral inconclusive, Vaccinia mCherry inconclusive, Vaccinia Venus inconclusive, MARV entry inh inconclusive
COc1ccc(Nc2cc(C)c3cc(NC(=O)c4cc(OC)cc(OC)c4)ccc3n2)cc1	HCMV antiviral -77, Vaccinia Venus inconclusive (no result: MARV entry inh)
O=C(N/N=C/c1ccccc1)c1cc(-c2ccc3c(c2)OCO3)n[nH]1	none
Cc1cc(C(=O)Nc2sccc2C#N)c2ccccc2n1	Vaccinia mCherry inconclusive
CC(C)CCNC(=O)/C=C/c1ccc(Br)cc1	LASV entry inh 1.6µM, HCMV antiviral inconclusive, MARV entry inh inconclusive
N#Cc1cccc(NC(=O)C2CCN(c3ncccn3)CC2)c1	HCMV antiviral inconclusive
COc1cccc(NC(=O)[C@@H]2CC(=O)n3cnnc3S2)c1	none (no result: FMDV inh, LASV entry inh, HCMV antiviral, Vaccinia mCherry, Vaccinia Venus)
Cc1ccc(-c2sc(C(=O)Nc3ccc(Br)cc3)cc2CC(=O)O)cc1	none
CN1C(=O)C(C(Nc2ccccc2)c2ccccc2)c2ccccc21 (centres undefined)	none (no result: FMDV inh, LASV entry inh, Vaccinia mCherry, Vaccinia Venus, MARV entry inh)
Cc1cccc(C(=O)NCC(=O)NC2CCC(C)CC2)c1 (centres undefined)	LASV entry inh inconclusive
Oc1ccc(Cl)c2cccnc12	Vaccinia mCherry inconclusive
Cc1ccc(CN2CCOc3ccc(CN4CCC(Oc5cccnc5)CC4)cc3C2)o1	none (no result: LASV entry inh, HCMV antiviral, MARV entry inh)
COc1ccc(Cc2[nH]n3c(=O)cc(C(C)C)nc3c2-c2ccccc2)cc1	FMDV inh inconclusive, LASV entry inh inconclusive, HCMV antiviral -73.0, Vaccinia mCherry inconclusive, MARV entry inh 12.6µM
COc1ccc([N+](=O)[O-])cc1NC(=O)C(C)OC(=O)c1ccccc1C(=O)c1ccc(Cl)cc1 (centres undefined)	LASV entry inh inconclusive, HCMV antiviral -65
COC(=O)CSc1nnc(CNc2nc(-c3ccccc3)cs2)n1C	MARV entry inh inconclusive
COc1cc(/C=C2\COC/C(=C\c3ccc(O)c(OC)c3)C2=O)ccc1O	FMDV inh 18µM, LASV entry inh inconclusive, HCMV antiviral -99, Vaccinia mCherry inconclusive, Vaccinia Venus inconclusive, MARV entry inh inconclusive
COc1ccc2cc3c(N)nn(C(=O)Cc4ccc(Cl)cc4)c3nc2c1	HCMV antiviral -66.6, Vaccinia mCherry inconclusive (no result: LASV entry inh, MARV entry inh)
O=C(N/N=C/c1cccnc1)c1cccs1	none
Cc1cc(-c2ccc(C)c(S(=O)(=O)NCCc3ccco3)c2)on1	none (no result: LASV entry inh, Vaccinia mCherry, Vaccinia Venus, MARV entry inh)
Cc1ccc(S(=O)(=O)Nc2ccccc2C(=O)N2CCCCC2)cc1	none (no result: LASV entry inh, Vaccinia mCherry, Vaccinia Venus, MARV entry inh)
